Experimental data taken from PubChem BioAssay (NCATS).
“And” between values parts separate entries of the source, which are not always exact repeats. Equal values may be shown once. Results filed as inconclusive are left out. Some compounds were tested as several samples or in several runs, with calls that do not always agree. The source made the active and inactive calls. The call rests on the fitted dose curve; in most records, active means well fitted inhibition curve with a large enough effect; inconclusive means small, poorly fitted or top-dose-only effect; inactive means flat fitted curve, though single readings scatter.

Target: Glutathione peroxidase 1 (Homo sapiens) (UniProt P07203)
Experiment: Primary qHTS Assay for Inhibitors of Recombinant Selenoprotein Glutathione Peroxidase 1 (GPX1) (AID 1845191); further: nearly all actives have a fitted effect of over 65% in size
Details: recombinant GPX1, GR-coupled NADPH fluorescence, 15 min; series mostly up to 48.8 µM; activity, negative = inhibition: at the top concentration
From the text: Assay Provider: Elias S.J. Arner MD PhD.
Department of Medical Biochemistry and Biophysics
Karolinska Institutet, Solna, Stockholm, Sweden
Selenoprotein glutathione peroxidases (GPX), like the ubiquitously expressed GPX1 and the ferroptosis modulator GPX4, enact their antioxidant activities by reducing hydroperoxides using glutathione. […] GPX1 and GPX4 inhibitors have thus shown promise as anti-cancer agents. Existing inhibitors are often promiscuous, or modulate GPX activity only indirectly, so novel direct inhibitors identified through screening against GPX1 and GPX4 could be valuable. Here, we developed optimized glutathione reductase (GR)-coupled GPX assays for the biochemical high-throughput screen (HTS) of almost 12,000 compounds with known mechanisms of action. Initial hits were triaged using a GR counter-screen, assessed for isoform specificity using a separate GPX2 assay, and were assessed for general selenocysteine-targeting activity using a thioredoxin reductase (TXNRD1) assay. With this suite of assays, we identified novel GPX1/GPX2- and GPX4-specific inhibitors and can here present a validated pipeline for future discovery research for selenoprotein-targeting agents.
SEQUENCE No. (e.g., 1, 2, 3, etc.); […] (e.g., Cells, Incubation, Reagent, etc.); VALUE; DESCRIPTION.
1; Reagent 1; 3 uL; GPx1 enzyme or no enzyme control in 1536-well, black, solid Greiner assay plate.
2; Compound; 25 nL; Kalypsis pin tool (Wako USA) equipped with a 1536-well pin head.
3; Incubation; 30 min; room temperature.
4; Reagent 2; 1 uL; 10 nM GPX1, 1 mM GSH, 0.5 mM CHP, 0.5 mM NADPH, 100 nM GR, 0.01% BSA substrate
5; Detection; Fluorescence; ViewLux microplate reader, excitation 340 nm and emission 450 nm.
6; Incubation; 15 min; room temperature.
7; Detection; Fluorescence; ViewLux microplate reader, excitation 340 nm and emission 450 nm.
NOTES (numbers refer to Sequence numbers above)
1. 3 uL of 16.66 nM GPX1 and 0.016% BSA in assay buffer (50 mM Tris-HCl, 2 mM EDTA (pH 7.5), 150 mM NaCl) was added to columns 3-48 of 1536-well assay plates using a BioRAPTR Flying Reagent Dispenser (Let's Go Robotics (LGR), Carlsbad, CA). A no-enzyme control (0.01% BSA in TES assay buffer) was added to columns 1-2.
2. 25 nL of test compounds and DMSO controls were added to each well with a pin tool (Kalypsys).
3. The assay plates were incubated for 30 minutes at room temperature.
4. 1 uL of master mix (500 nM glutathione reductase (GR), 5 mM reduced glutathione (GSH), 2.5 mM NADPH in assay buffer) was added. 1 uL of cumene hydroperoxide (CHP) ([2.5 mM] in 50% EtOH) was then added within 5 minutes to initiate the reaction. Final concentrations were: 10 nM GPX1, 1 mM GSH, 0.5 mM CHP, 0.5 mM NADPH, 100 nM GR, 0.01% BSA.
5. Initial fluorescence readout (t=0) at 340/450 nm was measured using a ViewLux multimodal detector (PerkinElmer, Waltham, MA).
7. Endpoint fluorescence readout (t=15) at 340/450 nm was measured 15 min after room temperature incubation.
Potency means the concentration at half of the fitted maximal effect.

Chain of Glutathione peroxidase 1 (Homo sapiens) (P07203 whole entry, looked up): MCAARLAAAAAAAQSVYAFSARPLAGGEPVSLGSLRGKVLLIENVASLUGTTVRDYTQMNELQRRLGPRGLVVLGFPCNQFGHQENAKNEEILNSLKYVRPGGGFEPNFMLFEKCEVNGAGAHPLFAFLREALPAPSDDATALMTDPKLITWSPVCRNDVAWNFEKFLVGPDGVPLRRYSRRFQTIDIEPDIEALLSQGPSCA

Row | SMILES | activity, negative = inhibition | Potency | outcome
1 | O=C(Nc1ccc(O)cc1)c1ccccc1O | -10.4% (inactive) | – | –
2 | CCSc1ccc2c(c1)N(CCCN1CCN(C)CC1)c1ccccc1S2 | -30.4% (inactive) | – | –
3 | C[C@]12CCC(=O)C[C@@H]1CC[C@@H]1[C@@H]2CC[C@]2(C)C=CC[C@@H]12 | -8% (inactive) | – | –
4 | C=CC[C@@H]1/C=C(\C)C[C@H](C)C[C@H](OC)[C@H]2O[C@@](O)(C(=O)C(=O)N3CCCC[C@H]3C(=O)O[C@H](/C(C)=C/[C@@H]3CC[C@@H](O)[C@H](OC)C3)[C@H](C)[C@@H](O)CC1=O)[C@H](C)C[C@@H]2OC | – | inactive and 2.55 µM (active) | –
5 | CCCCCCCCCCCC(=O)OCC(O)CO (stereo not given) | – | – | inactive
6 | C=C1CC[C@H](O)C/C1=C\C=C1/CCC[C@]2(C)[C@@H]([C@H](C)CCCC(C)C)CC[C@@H]12 | – | – | inactive
7 | N[C@@H](Cc1cc(I)c(Oc2ccc(O)c(I)c2)c(I)c1)C(=O)O | – | inactive | –
8 | CC(=O)Nc1c(I)c(C(=O)O)c(I)c(N(C)C(C)=O)c1I | 2.88% (inactive) | – | –
9 | CCCOc1cc(N)ccc1C(=O)OCCN(CC)CC | – | – | inactive
10 | O=C1CCC(=O)N1CO | -13.2% (inactive) | – | –
11 | CCN1C(=O)NC(c2ccccc2)C1=O (stereo not given) | -17.7% (inactive) | – | –
12 | O=C(O)Cc1cc(I)c(Oc2ccc(O)c(I)c2)c(I)c1 | -6.67% (inactive) | – | –
13 | C=C1[C@H](CO)[C@@H](O)C[C@@H]1n1cnc2c(=O)[nH]c(N)nc21 | – | inactive | –
14 | CC1=CC(=C(c2ccc(N)cc2)c2ccc(N)cc2)C=CC1=N | – | – | inactive
15 | COc1cc2c(cc1OC)[C@@H](Cc1cc(OC)c(OC)c(OC)c1)[N+](C)(CCCOC(=O)CC/C=C/CCC(=O)OCCC[N+]1(C)CCc3cc(OC)c(OC)cc3[C@H]1Cc1cc(OC)c(OC)c(OC)c1)CC2 (stereo not given in full) | – | – | inactive
16 | O=C(OCc1ccccc1)c1cccnc1 | 4.8% (inactive) | – | –
17 | COc1ccc2c(c1)OC(C)(C)C(c1ccccc1)C2c1ccc(OCCN2CCCC2)cc1 (stereo not given) | 2.04% (inactive) | – | –
18 | CN1C(=O)OC(C)(C)C1=O | 3.32% (inactive) | – | –
19 | CC/C=C\C/C=C\C/C=C\C/C=C\C/C=C\C/C=C\CCC(=O)O | -8.02% (inactive) | – | –
20 | CN[C@@H]1[C@@H](O)[C@@H](O[C@@H]2[C@@H](O)[C@H](O[C@H]3O[C@H](CN)[C@@H](O)[C@H](O)[C@H]3O)[C@@H](N)C[C@H]2NC(=O)C(O)CN)OC[C@]1(C)O (stereo not given in full) | 4.92% (inactive) | – | –

Row | SMILES | activity, negative = inhibition | Potency | outcome
21 | N=C(N)c1ccc(/C=C/c2ccc(C(=N)N)cc2O)cc1 | -13% (inactive) | – | –
22 | Nc1nc(/C(=C/CC(=O)O)C(=O)N[C@@H]2C(=O)N3C(C(=O)O)=CCS[C@H]23)cs1 | – | 9.04 µM (active) | –
23 | CCOC(=O)Cc1ccc(-c2ccccc2)cc1 | -6.98% [at 98.3 µM] (inactive) | – | –
24 | NC(=O)OCC(O)COc1ccc(Cl)cc1 (stereo not given) | -13.2% (inactive) | – | –
25 | CC(=O)Nc1c(I)c(C(=O)N[C@H]2C(O)O[C@H](CO)[C@@H](O)[C@@H]2O)c(I)c(N(C)C(C)=O)c1I (stereo not given in full) | – | – | inactive
26 | CCCCC(=O)O[C@H]1CC[C@H]2[C@@H]3CCc4cc(O)ccc4[C@H]3CC[C@]12C | – | – | inactive
27 | O=S(=O)(O)CCCS(=O)(=O)O | -20.8% (inactive) | – | –
28 | COc1ccc2c(c1)N(C[C@H](C)CN(C)C)c1ccccc1S2 | -19.9% (inactive) | – | –
29 | Cc1cc(-c2ccc(N=Nc3ccc4c(S(=O)(=O)O)cc(S(=O)(=O)O)c(N)c4c3O)c(C)c2)ccc1N=Nc1ccc2c(S(=O)(=O)O)cc(S(=O)(=O)O)c(N)c2c1O | 1.27% (inactive) | – | –
30 | C[C@]12CC[C@@H]3c4ccc(OC(=O)c5ccccc5)cc4CC[C@H]3[C@@H]1CC[C@@H]2O | – | inactive | –
31 | CCC[C@@H]1C[C@@H](C(=O)N[C@@H]([C@H]2O[C@H](SC)[C@H](O)[C@@H](O)[C@H]2O)[C@H](C)Cl)N(C)C1 | – | inactive | –
32 | CCCCC(O)c1ccccc1 (stereo not given) | – | – | inactive
33 | FC(F)(F)C(F)(F)C(F)(F)C(F)(F)C(F)(F)C(F)(F)F | -3.83% (inactive) | – | –
34 | C[C@@H](O)[C@H]1C(=O)N2C(C(=O)[O-])=C(SC3Cn4cnc[n+]4C3)[C@H](C)[C@H]12 (stereo not given in full) | -13.7% [at 9.52 µM] (inactive) | – | –
35 | CN1C(=O)C[C@@H](C(=O)N[C@@H](Cc2cnc[nH]2)C(=O)N2CCC[C@H]2C(N)=O)NC1=O | – | – | inactive
36 | CC1(O)CCC(C(C)(C)O)CC1 (stereo not given) | 2.62% (inactive) | – | –
37 | CO[C@@]1(NC(=O)C2SC(=C(C(N)=O)C(=O)O)S2)C(=O)N2C(C(=O)O)=C(CSc3nnnn3C)CS[C@@H]21 (stereo not given in full) | – | 10.1 µM (active) | –
38 | Oc1cc(O)cc(O)c1 | -3.56% (inactive) | – | –
39 | CSc1nc2cc(Oc3cccc(Cl)c3Cl)c(Cl)cc2[nH]1 | 2.84% (inactive) | – | –
40 | CC(=O)N=c1sc(S(N)(=O)=O)nn1C | – | – | inactive
